The panel holds about 83,000 compounds, 20% with a hit somewhere; the sample as a whole holds those more often.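 For each line, cells grew in 96-well plates with the test compound present at a single concentration for 48 hours.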 Values without a mark were called inactive. Active and inactive are the calls of the source. How the source made its calls: active means growth percent below 10; inactive means the rest.
System: NCI-H522 lung
Assay: NCI-60 one-dose screen, 48 h (100 = growth as untreated, 0 = no growth, -100 = all killed)
Conditions: 10 µM unless noted

SMILES	growth
CCn1c(Cc2ccccc2Nc2c(Cl)cccc2Cl)nnc1SCC(=O)Nc1cccc(OC)c1	42.6%
COc1ccc2nc(C)cc(Sc3nc4ccccc4s3)c2c1	-20.9% (active)
COc1cnc2c(c1)C(=O)c1c-2n(CCCN2CCN(C)CC2)c(=O)c2cc(Cl)ccc12	11.7%
c1cn2cc(-c3ccc4ncn(C5CCCCC5)c4c3)nc(-c3ccc4c(c3)ncn4C3CCCCC3)c2n1	-52.6% (active)
CN1C(=O)N(C)C2C1NN=c1s/c(=C\c3ccc(C(F)(F)F)cc3)c(=O)n12 (stereo not drawn)	2.74% (active)
CN1C(=O)N(C)C2C1NN=c1s/c(=C\c3ccsc3)c(=O)n12 (stereo not drawn)	26.4%
C/C(=N\Nc1ccc([N+](=O)[O-])cn1)c1ccc(N)cc1	85.8%
COc1ccccc1/C=N\Nc1ccc([N+](=O)[O-])cn1	101%
CCCCCCCCCCCCCCCCCC(=O)[O][Sn]([CH2]CCC)([CH2]CCC)[CH2]CCC	-54.3% (active)
C[C@H](NC(=O)c1snnc1C1CC1)c1c(F)cccc1Cl	94.2%
CC(C)c1cccc(C#N)c1	107%
CN1C(=O)N(C)C2C1NN=c1s/c(=C\c3ccc(Br)cc3)c(=O)n12 (stereo not drawn)	-14.6% (active)
O=C1SCN(Cc2ccccc2)CN1Cc1ccccc1	26.3%
C[N+](C)(C)CC(=O)N/N=C\c1ccco1	85.7%
COc1cc(C2CC(c3ccc(Cl)cc3)=NN2C(C)=O)ccc1Oc1nc2c(c(=O)n(C)c(=O)n2C)n1C (stereo not drawn)	92.5%
CCN1CCN(Cc2ccc(NC(=O)Nc3ccc(-n4ccc5c(NC(=O)c6ccccc6)nccc54)cc3)cc2C(F)(F)F)CC1	-87.2% (active)
Nc1nc(N)c2cc(NCc3ccc(Cl)c(Cl)c3)ccc2n1	-69.8% (active)
O=c1oc2ccccc2cc1-c1cc(-c2ccc(-c3cc(-c4cc5ccccc5oc4=O)nc(-c4cc5ccccc5oc4=O)c3)cc2)cc(-c2cc3ccccc3oc2=O)n1	97%
C=C1C(=O)O[C@H]2[C@H]1CC/C(COC(=O)N[C@@H](Cc1c[nH]c3ccccc13)C(=O)OC)=C\CC[C@@]1(C)O[C@@H]21	-71.1% (active)

SMILES	growth
COc1cc(OC)c(Cl)cc1N	94.8%
COC(=O)c1ccc2c(c1)nc(-c1cc3ccccc3[nH]c1=O)n2-c1cc(C(C)(C)C)[nH]n1	-2.05% (active)
Fc1ccc(-c2nc(-c3ccc(-c4nc5ccc(F)cc5[nH]4)cc3)no2)cc1	91.4%
CCCC(CCC)(C(N)=O)C(=O)O	97.2%
CNC(=O)OC1C(O[C@H]2C[C@H]3[C@@H]4CC=C5C[C@@H](O)CC[C@]5(C)[C@H]4CC[C@]3(C)[C@H]2[C@H](C)C(=O)CCC(C)C)OCC(O)C1OC1OCC(O)C(O)C1OC(=O)c1ccc(OC)cc1 (stereo partly drawn)	-35.8% (active)
CC(=O)O[C@@H]1CC2C(C)(C)CCCC2(C)C2=C1C(=O)C(C(C)C)=CC2=O (stereo partly drawn)	-27.1% (active)
CC(=O)Oc1c(Cl)c(Cl)c(Cl)c(Cl)c1Cl	90.2%
Oc1c(C(Nc2ccccc2Br)c2ccccc2)ccc2cccnc12 (stereo not drawn)	-1.78% (active)
O=C1C(Cl)=C(Nc2cccc3ccccc23)C(=O)c2ccccc21	44.7%
Nc1c(C(=O)Nc2ccccc2)sc2nc3c(cc12)C(=O)CCC3	-33.8% (active)
CCOCCNc1ccc(S(=O)(=O)c2ccc(N)cc2)cc1N	96%
CCCCSc1ncnc2c1ncn2C1CCCCO1 (stereo not drawn)	106%
CCNCCCn1c2c(c3ccc(Cl)cc3c1=O)C(=O)c1cc(OC)cnc1-2	-10.2% (active)
COc1ccc2nc3ccccc3c(NCc3ccc(C)cc3)c2c1	26.4%
C=CCOC(=O)C1=C(C)NC2=C(C(=O)CCC2)C1c1ccc(F)cc1 (stereo not drawn)	82.4%
O=C(O)C(CCc1ccccc1)NCc1ccccc1 (stereo not drawn)	87%
COc1ncnc2[nH]cc(CN3CCN(c4ccc(F)cc4)CC3)c12	95.1%
O=S(=O)(Cc1ccc(Cl)cc1Cl)c1ccc(Cl)cc1	-5.62% (active)
COc1ccc(-c2nc3ccccc3n3cccc23)cc1	101%

— PubChem BioAssay (NCI)
